# Data published in PubChem BioAssay.
# Activity calls are given as the source filed them.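 The calls were made as follows: active = thallium flux through the channel raised or lowered by more than 3 SD from vehicle-only wells, actives on both sides; inactive = the rest.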
# Columns and labels:
# Assay in all cases: modulators of BK channel variants, profiling panel, selectivity assay, cell-based, U2OS BacMam, thallium flux, beta subunits (AID 1259406);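 also: initial slope of Thallos dye fluorescence rise after thallium is added; log ratio against the mean of 0.3% DMSO vehicle wells on the same plate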
# F380Y = details: at 30 µM
# F380Y/beta1 = details: at 30 µM
# F380Y/beta2Delta = details: at 30 µM
# F380Y/beta4 = details: at 30 µM
# [1] = target: Calcium-activated potassium channel subunit alpha-1 (Homo sapiens) + Leucine-rich repeat-containing protein 26 (Homo sapiens) (UniProt Q12791+Q2I0M4); details: F380Y/Slo1WT/gamma1, at 30 µM
# R275C = details: at 30 µM
# R275C/beta1 = details: at 30 µM
# R275C/beta2Delta = details: at 30 µM
# R275C/beta4 = details: at 30 µM
# R275C/Slo1WT/beta2 = details: at 30 µM
# Calcium-activated potassium channel subunit alpha-1 (Homo sapiens) + Leucine-rich repeat-containing protein 26 (Homo sapiens), sequence (Q2I0M4 whole entry, looked up, one chain of several): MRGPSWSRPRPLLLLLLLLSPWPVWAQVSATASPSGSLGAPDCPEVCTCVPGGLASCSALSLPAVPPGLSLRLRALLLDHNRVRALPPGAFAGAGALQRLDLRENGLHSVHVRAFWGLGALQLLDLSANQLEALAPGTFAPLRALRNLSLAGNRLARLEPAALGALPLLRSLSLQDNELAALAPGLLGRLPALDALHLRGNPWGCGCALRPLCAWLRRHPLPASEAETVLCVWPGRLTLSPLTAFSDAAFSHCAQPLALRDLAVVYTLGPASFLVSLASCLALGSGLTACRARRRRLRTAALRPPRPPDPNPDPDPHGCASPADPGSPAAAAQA
SMILES,log fold change Tl+ flux (F380Y),log fold change Tl+ flux (F380Y/beta1),log fold change Tl+ flux (F380Y/beta2Delta),log fold change Tl+ flux (F380Y/beta4),log fold change Tl+ flux [1],log fold change Tl+ flux (R275C),log fold change Tl+ flux (R275C/beta1),log fold change Tl+ flux (R275C/beta2Delta),log fold change Tl+ flux (R275C/beta4),log fold change Tl+ flux (R275C/Slo1WT/beta2)
N=c1c(C(N)=O)cc2c(=O)n3ccccc3nc2n1Cc1ccco1,0.0339 (inactive),-0.0185 (inactive),0.0123 (inactive),-0.019 (inactive),-0.0157 (inactive),0.0321 (inactive),-0.0587 (inactive),-0.00823 (inactive),-0.00879 (inactive),0.0143 (inactive)
COc1ccc(Cl)cc1N1C(=O)C=C(c2ccccc2)C1=O,0.0164 (inactive),0.00407 (inactive),-0.00673 (inactive),-0.00456 (inactive),0.00342 (inactive),-0.0171 (inactive),0.056 (inactive),0.00976 (inactive),0.0143 (inactive),-0.0335 (inactive)
Cc1ccc(S(=O)(=O)NC(=O)NCc2csc3ccc(Cl)cc23)cc1,0.252 (active),0.65 (active),0.241 (active),0.366 (active),0.14 (active),0.0453 (inactive),0.48 (active),0.193 (active),0.329 (active),0.116 (active)
CCOC(=O)C(C#N)=CNc1ccccc1OC(F)(F)F,-0.00694 (inactive),-0.036 (inactive),0.0178 (inactive),0.027 (inactive),-0.0183 (inactive),-0.0335 (inactive),-0.00201 (inactive),-0.00638 (inactive),-0.0357 (inactive),-0.0488 (inactive)
Cn1c(SCCS(=O)(=O)c2ccc(OC(F)(F)F)cc2)nnc1C(F)(F)F,-0.047 (inactive),-0.00843 (inactive),-0.0119 (inactive),0.00857 (inactive),-0.00452 (inactive),0.0189 (inactive),-0.0256 (inactive),-0.0306 (inactive),-0.0219 (inactive),-0.0104 (inactive)
O=C(Cn1nnc(N2CCCC2)n1)NN=Cc1ccc(Cl)cc1,-0.0338 (inactive),-0.0165 (inactive),-0.0415 (inactive),0.0509 (inactive),-0.0411 (inactive),0.0738 (inactive),0.012 (inactive),-0.0395 (inactive),0.0185 (inactive),-0.00152 (inactive)
C=CCNC(SC)=C(C#N)C(N)=O,-0.000365 (inactive),-0.02 (inactive),0.0377 (inactive),-0.0612 (inactive),0.0338 (inactive),-0.0174 (inactive),-0.038 (inactive),0.00669 (inactive),-0.0131 (inactive),-0.00229 (inactive)
CC12CC=C(C#N)C1(C)CC=C2C#N (stereo not given),0.0296 (inactive),0.00573 (inactive),0.0262 (inactive),0.00555 (inactive),0.0366 (inactive),-0.017 (inactive),0.0163 (inactive),-0.011 (inactive),0.0134 (inactive),-0.00417 (inactive)
CC(=O)CSc1nc(SCC(C)=O)c2cnc(N3CCCC3)nc2n1,-0.0105 (inactive),-0.0297 (inactive),-0.00118 (inactive),-0.00484 (inactive),0.0577 (inactive),-0.0104 (inactive),-0.000725 (inactive),-0.0224 (inactive),-0.00829 (inactive),0.0731 (inactive)
Oc1c(Cl)cc(Cl)cc1C=Nc1nccs1,0.115 (active),0.153 (active),0.108 (active),0.105 (active),0.0431 (inactive),-0.0362 (inactive),0.112 (active),0.0936 (active),0.0731 (inactive),0.0241 (inactive)
CN1CCN(S(=O)(=O)c2ccc(CNC(=O)c3ccccc3)s2)CC1,-0.0286 (inactive),-0.0353 (inactive),-0.0627 (inactive),-0.0096 (inactive),-0.0465 (inactive),0.0435 (inactive),0.0151 (inactive),-0.00195 (inactive),0.00386 (inactive),-0.0258 (inactive)
O=C(Nc1ccc(OC(F)(F)F)cc1)Nc1cc(C(F)(F)F)ccc1N1CCOCC1,0.0283 (inactive),-0.00979 (inactive),0.0491 (inactive),-0.00808 (inactive),0.0378 (inactive),0.022 (inactive),0.0354 (inactive),-0.0143 (inactive),-0.0232 (inactive),-0.0238 (inactive)
Cn1c(SCc2ccc(C(F)(F)F)cc2)nnc1C(F)(F)F,-0.0854 (inactive),0.00114 (inactive),-0.0293 (inactive),0.0223 (inactive),-0.00125 (inactive),-0.0523 (inactive),-0.14 (active),-0.0607 (inactive),-0.153 (active),-0.00318 (inactive)
NC(=NOC(=O)Nc1cccc(Cl)c1)c1ccno1,-0.00531 (inactive),0.0032 (inactive),0.0232 (inactive),0.000547 (inactive),0.0155 (inactive),-0.025 (inactive),-0.0193 (inactive),0.00772 (inactive),0.0126 (inactive),0.0133 (inactive)
Cc1oc(S(=O)(=O)N2CCOCC2)cc1C(=O)Nc1ccc(F)cc1,0.119 (active),-0.00781 (inactive),-0.0147 (inactive),-0.000333 (inactive),0.0253 (inactive),0.0114 (inactive),0.0125 (inactive),0.00085 (inactive),0.00598 (inactive),-0.0174 (inactive)
CN(NC(=O)c1ccc(Cl)s1)c1cnn(-c2cc(Cl)cc(Cl)c2)c(=O)c1Cl,0.0366 (inactive),-0.0161 (inactive),0.019 (inactive),0.00909 (inactive),-0.0561 (inactive),-0.0148 (inactive),0.00182 (inactive),0.046 (inactive),-0.0313 (inactive),-0.00119 (inactive)
